HCV inhibitor = qHTS Assay for Inhibitors of Hepatitis C Virus (HCV). Potency, µM (doses to about 41.8 µM), most hits filed as inhibitors. Huh7.5.1 HCVcc-Cre infection, luciferase reporter, 44 h. hit rate 3.4% among 340,000
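HCVcc-Cre virus at an moi near 0.5 was added right after compound to cells cultured 4 h from seeding (1,000 cells/well). Luciferase activity was determined 44 h later, 15 min after substrate addition at RT.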
HCMV inh = qHTS Assay for inhibitors of the human cytomegalovirus (HCMV); HFF cells, HCMV-luciferase reporter, 72 h; stronger effect = lower value; activity change, negative = inhibition, % at 57.5 µM; hit rate 4.5% among 410,000; in the data active means activity change below about -60%; inconclusive means no clear call, values can overlap the other calls; inactive means above about -39%
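Human foreskin fibroblasts infected with luciferase-reporter HCMV at MOI 1 PFU/cell, compounds at two doses. Luciferase measured 72 h post infection; normalized to buffer-only basal and Salinomycin (10uM) controls.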
Vaccinia mCherry = qHTS for Stage-Specific Inhibitors of Vaccinia Orthopoxvirus: mCherry Reporter Primary qHTS; Vaccinia virus mCherry reporter infection, fluorescence; Potency, µM (series often up to 36.5 µM), usual class: inhibitors; hit rate 0.63% among 310,000; AID 720579, 2013; calls by dose curve; tested in A549 cells; further: nearly all actives have a fitted effect of over 35% in size
FMDV inh = High Throughput Screening for Foot and Mouth Disease Virus Antivirals; FMDV antiviral cell-based qHTS; Potency, µM (top dose mostly 57.9 µM), hits mostly inhibitors; hit rate 1.2% among 410,000; calls by dose curve; tested in HEK293T cells; further: read-out not given here; nearly all actives have a fitted effect of over 45% in size
VACV Venus inh = qHTS for Stage-Specific Inhibitors of Vaccinia Orthopoxvirus: Venus Reporter Primary qHTS | Vaccinia virus Venus reporter expression, fluorescence | Potency, µM (doses to about 36.5 µM), hits mostly inhibitors | hit rate 0.46% among 330,000 | AID 720580, 2013; calls by dose curve; tested in A549 cells; further: nearly all actives have a fitted effect of over 30% in size
Giardia FBPA inh = qHTS Assay for Inhibitors of Fructose-1,6-bisphosphate Aldolase from Giardia Lamblia | purified Giardia FBPA | hit rate 0.71% among 290,000 | Potency, µM (top dose mostly 59.6 µM), usual class: inhibitors; further: nearly all actives have a fitted effect of over 55% in size
Target sequence (A8B2U2 whole entry, looked up): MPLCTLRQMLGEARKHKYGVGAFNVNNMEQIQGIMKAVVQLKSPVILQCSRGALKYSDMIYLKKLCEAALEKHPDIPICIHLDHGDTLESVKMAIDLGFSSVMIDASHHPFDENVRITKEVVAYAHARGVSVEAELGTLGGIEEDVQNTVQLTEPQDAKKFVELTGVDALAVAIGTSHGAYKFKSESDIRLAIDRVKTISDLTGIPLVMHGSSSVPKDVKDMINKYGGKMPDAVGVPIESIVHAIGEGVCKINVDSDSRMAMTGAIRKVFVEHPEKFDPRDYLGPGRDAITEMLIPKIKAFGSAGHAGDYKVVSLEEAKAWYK
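Giardia FBPA (40 nM reagent) was preincubated 10 min at RT with compound (up to 57.5 uM final), then substrate plus GAPDH/TPI/NAD/arsenate coupling system with diaphorase/resazurin was added; resorufin fluorescence (525/598 nm) was read after 20 min.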
Hits are given with their value; - = inactive; ? = inconclusive; . = not tested or not shown; ! = not active in a repeat; [ ] = another dose, or the depositor's remark. In the library only some 7.5% were active in any assay of this set; here they are far more common. Unless noted, the call rests on the fitted dose curve; in most records, active means well fitted curve in the direction sought with a large enough effect; inconclusive means small, poorly fitted or top-dose-only effect, or another doubt; inactive means no such curve, though single readings can be large; an effect the other way counts as inactive or inconclusive.

SMILES	HCV inhibitor	HCMV inh	Vaccinia mCherry	FMDV inh	VACV Venus inh	Giardia FBPA inh
CCOc1ccc(-c2csc(/C(C#N)=C\c3ccc(O)c([N+](=O)[O-])c3)n2)cc1	?	-	-	22.4µM	-	-
O=C1OC2(c3ccc(O)cc3Oc3cc(O)ccc32)c2ccccc21	.	.	.	.	.	-
CC1=CC(=Nc2c(C)n(C)n(-c3ccccc3)c2=O)C=CC1=O	.	.	.	.	.	3.5µM
CC1CCC/C(=C\Nc2ccc(O)cc2)C1=O (centres undefined)	-	-	.	-	.	7.92µM
Brc1cc2c(cc1Br)OCCOCCOCCOCCO2	-	-	-	-	-	-
Cc1cc(C)c(C(N)=O)c(SCC(=O)c2cc(C)c(C)cc2C)n1	?	-	-	?	-	-
CC1(C)N=C(SCC(=O)Nc2ccc(Cl)cc2)C(c2ccc(Cl)cc2)=N1	13µM	-	.	22µM	.	-
CC(C)CC1OCCC=CC1C (centres undefined)	.	.	.	.	.	-[12.9 µM]
Cc1ccccc1NC(=O)c1ccco1	-	-	.	-	.	-
COc1ccc(CSCC(=O)N/N=C/c2ccccc2O)cc1	8.91µM	-	?	-	-	-
Cc1ccccc1Cc1c(C)nc2nc(SCC(=O)NCCCN3CCCC3)nn2c1C	?	-	-	-	-	-
COc1ccccc1CC(=O)Nc1ccc(-c2noc(COc3ccc(Cl)c(C)c3)n2)cc1	-	-67	.	-	.	-
O=[N+]([O-])c1c(NCc2ccccc2)cc(N2CCc3ccccc3C2)c2nonc12	1.4µM	?	-	-	-	?
CCOC(=O)C1=CCN(S(=O)(=O)c2ccc(F)cc2)C1c1ccc(Cl)cc1 (centres undefined)	.	-	.	.	.	.
O=[N+]([O-])c1ccc(O)c2ncccc12	?	-98.7	10µM	-	?	19.9µM
CC(=O)c1ccccc1NC(=O)COC(=O)/C(=C/c1ccccc1)n1nnnc1C	-	-	-	22µM	-	.
CCOc1cccc(C(=O)Nc2ccccc2C(=O)N2CCOCC2)c1	.	-97.4	-	-	-	.
Cc1nn(C)cc1CN(C)C(=O)c1nn2c(c1Cl)NC(c1cccs1)CC2C(F)(F)F (centres undefined)	-	-78	-	.	-	-
O=C(CCc1nc(-c2ccccc2F)no1)Nc1ccc(Oc2ccccc2)cc1	?	-64	.	?	?	-
CC(C)(C)c1cc(NCCCn2ccnc2)n2ncc(-c3ccc(Cl)cc3)c2n1	25µM	-	?	-	?	-
O=C(CNC(=O)c1ccccc1Cl)OC1CCOC1=O (centres undefined)	-	-	.	-	.	-
Nc1cc(-c2ccc(OC(F)(F)F)cc2)nn1-c1ccc(Cl)c(Cl)c1	-	-65.6	-	-	-	-
O=C(NC1CCCCC1)N1CCN(c2nc(-c3ccccc3)cs2)CC1	10µM	?	-	?	-	-
Clc1ccc(CN2C3=NCCN3c3ccccc32)cc1	13µM	-	.	-	-	-
CCOC(=O)N1CCN(c2ncnc3c2[nH]c2ccc(F)cc23)CC1	8.9µM	-81	?	14µM	?	-
SMILES	HCV inhibitor	HCMV inh	Vaccinia mCherry	FMDV inh	VACV Venus inh	Giardia FBPA inh
COc1ccc(N2CC(C(=O)Nc3nc4ccc(F)cc4s3)CC2=O)c(OC)c1 (centres undefined)	?	-	?	-	?	-
CCn1cc(C(=O)OCC(=O)NCc2ccccc2Cl)c(=O)c2ccc(C)nc21	-	-101.8	-	-	-	-
O=S(=O)(c1ccc(NC(=S)N2CCOCC2)cc1)N1CCCCC1	.	-	-	-	-	.
Nc1cc([N+](=O)[O-])cc(N)c1N	.	.	-	.	-	.
O=c1[nH]c(=S)n(-c2ccc(Br)cc2)c2ncccc12	-	-	-	-	-	.
Cc1ccc(C2=NCC(C)n3c2c2ccccc2[n+]3[O-])cc1 (centres undefined)	.	-	.	.	.	.
Cc1c(C=O)c(C=O)c(C)n1Cc1ccccc1	?	-81	-	?	-	-
CCCNC(=O)C1(C)CCCN(Cc2ccccc2-c2ccccc2)C1 (centres undefined)	.	.	-	?	-	.
COc1ccc2c(c1)C(O)C(CO)C(C(=O)O)C2 (centres undefined)	-	-	-	-	-	.
COCc1cc(C)nc(SCC[N+](C)(C)CC(=O)c2ccc(Br)cc2)c1C#N	32µM	-	-	-	-	-
CC(C)NC[C@H](O)c1ccc(O)c(O)c1	-	-	-	-	-	10µM!
O=C(CSc1nnc(-c2cccnc2)o1)Nc1ccc(Br)cc1	-	-	-	-	-	-
Fc1ccc2[nH]c3c(Cl)ncnc3c2c1	-	-	.	-	.	-
COc1ccc([N+](=O)[O-])cc1/C=N/Nc1nn[nH]n1	-	-	-	-	-	-
CCc1cccc(CC)c1-n1nnc2c(sc3nc(C)cc(C)c32)c1=O	.	-	-	?	-	.
CCN(CC)CCN1C(=O)c2ccccc2NC1c1ccc(N(C)C)cc1 (centres undefined)	-	-	.	3.2µM	-	-
C1CCC(C(CC2CCCCN2)C2CCCCC2)CC1 (centres undefined)	?	-99!	11µM	-	13µM	-
COc1ccc(NC(=O)COc2cc(O)c3c(c2)OC(C)(C)CC3=O)cc1	2.82µM	-	-	-	-	-
Cc1cc(C)c2nc(C(F)(F)F)c(C#N)c(N)c2c1	-	?	-	-	-	-
CC1C(=O)N(Cc2ccc([N+](=O)[O-])cc2)c2ccccc2N1C(=O)c1c(F)cccc1F (centres undefined)	?	?	-	35µM	-	-
COc1ccc(CCNC(=O)c2ccc3c(c2)N(Cc2ccccc2)CCS3)cc1OC	10µM	-	-[7.34 µM]	?	-[7.34 µM]	.
COc1cc(CNc2ccccc2)c([N+](=O)[O-])cc1OC	-	-	-	?	-	?
COc1ccc(NC(=O)C2CCCN(c3nnc(C)c4c(C)n(-c5ccccc5)nc34)C2)cc1Cl (centres undefined)	.	-90	?	-	?	.
CC1=C(C(=O)N(C)C)C(c2ccc(N3CCOCC3)cc2)NC(=O)N1 (centres undefined)	-	?	.	-	.	-
CC(C)C[C@H](NC(=O)c1[nH]cnc1C(=O)N[C@@H](Cc1ccccc1)C(=O)OC(C)(C)C)C(=O)OC(C)(C)C	?	-89	?	-	?	-
COc1ccc(CCNC(=O)COc2cc(O)c3c(c2)OC(C)(C)CC3=O)cc1OC	3.16µM	-	-	-	-	-
Cc1ccc2nc(SCC(=O)Nc3ccccc3N3CCOCC3)c(C#N)cc2c1	?	?	?	-	?	-
